# Laboratory results reported in PubChem BioAssay AID1508600 (Functional Genomics Laboratory (NCATS/FGL), 2020).
# The campaign covered roughly 53,000 sequences. About 3,700 (7%) were called active. Only a selection was taken, and actives are over-represented in it overall. Values without a mark were called inactive.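 How the source made its calls: active means gene knockdowns whose robust z-score for IL-1 alpha signal is at least 2 or at most -2, so actives lie on both sides; inactive means the rest.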
# Experiment: Components of the Cytosolic LPS Sensing Pathway: Gene Identification via Genome-wide siRNA Screen;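 further: robust z of the log signal after scaling to non-targeting control siRNA wells of the plate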
# Conditions: RAW264.7 macrophages, IL-1a HTRF, actives lie on both sides, screened at 100 nM (by protocol), cells primed 5 h with Pam3CSK4 first
# How it was run: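 Three distinct siRNAs per gene were tested singly at 100 nM in RAW264.7 macrophages. Following Pam3CSK4 priming and 24 hour LipidA transfection, IL-1a secretion was read by HTRF.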
row,Sequence,z-score
1,GGACACAAAUGACAUCAACTT against Sirpa,2.13 (active)
2,GGACGAGAACAUCUUAAUCTT against Pim1,1.58
3,CGAUGACAUCAGGAUUGUUTT against Adgrg7,-0.124
4,GGACAUAAGAGAAUGGUCATT against Lpp,2.07 (active)
5,GGUAGAACUUAUUGUGGACTT against Ly6f,-0.692
6,GCUUUAUUGACACGACCCGTT against Rbm19,0.184
7,GGAUCUUUCUUUUCUCUCUTT against Rab6b,0.32
8,GGAUUGUAAUAAUGGAGCCTT against H2-M10.4,2.94 (active)
9,GGAGCAUGAGGAUUACUGUTT against Trafd1,0.731
10,GCUAUAAUUUGACAGUUAGTT against Lrba,0.0367
11,GCUCCAAAAGUCAAGACCGTT against Safb2,-0.482
12,GCCAGGAUACUAAGUGUUUTT against Jpt2,1.05
13,GGAUAAGGUAAUCUCGGUATT against Olfr710,-0.472
14,GGUCUGGUCAUCUCAGUUUTT against Tmem159,3.53 (active)
15,GGAGAAGUAAAACUCGAAGTT against Rwdd2a,0.276
16,GGGAGAAUUUUUGUGCAAGTT against Capza3,0.437
17,CAUUUACAUUCUUAUUACCTT against Olfr473,-1.43
18,GCAUCAAUUCCCAAACCUUTT against Selenov,-0.0263
19,GGUGCUGAGCAUGGUGUUATT against Spag4,3.17 (active)
20,GGAGCGAAGUGAUGAAUAATT against Prph2,0.0677
21,GGAAGGUCUUCGAGAUUUUTT against Gpr75,4.56 (active)
22,GGGCACAAUUCAAAACUUATT against Pgm2,1.42
23,GGUGCUUAUACUUCUUUGUTT against Sgcz,-2.42 (active)

row,Sequence,z-score
1,GGUGCAAGUUCCCAUUAUATT against Tpsab1,-0.405
2,CCAACAACGGCAUUCACUATT against Ebf3,-0.676
3,GGUCCUAACCGACAUGUCUTT against Vrk1,0.305
4,GCGGUUAGCACAAUGUGAATT against Ppp2cb,-0.577
5,GGGCAUUGUUGAGCACCUUTT against Pgap6,-1.81
6,GGACCUACUACGUAAACCATT against Nedd4,0.434
7,GGUUGGUUCUUACUUGAAATT against Mindy3,0.613
8,GGGAGACUUCGAAUAUUUATT against Uroc1,-0.183
9,GCACUAUGACUACAAGAGUTT against Olfr1457,-0.965
10,CCUAUGGUGCUCUUAUAAATT against Dpp6,-0.178
11,GGAGUUCACGGAUCUUGAGTT against Ppp1r37,0.226
12,GCGCCUUAACCAAGAAGUUTT against Cox18,2.84 (active)
13,GGACAAGGAACAGAGCCUUTT against Rnf183,-1.27
14,GGAUAACUCCUUAUUUAACTT against Teddm3,1.25
15,GGUUGGUAGGCUUUGGUGUTT against Notum,0.657
16,GGUCAUUUUGGGAUAUCAGTT against Lman1,-1.19
17,GGCGCAAGUUUGAUUUUGATT against Gigyf1,1.23
18,GUGGAAAACAAGUGGCGGUTT against Cox7c,0.241
19,GGAGAAUGCUAAGGUUACUTT against Pcdhga9,0.269
20,GGAUCAGCUGUUGCCAGAGTT against Zfp384,0.806
21,CCCACCUUCCGACUUGAAUTT against Col12a1,-1.12
22,CGCAGUCCUUGACAUUAAATT against Rab3a,0.0328
23,GGCUUUUGGAGAAAAAGGATT against Nus1,1.92

row,Sequence,z-score
1,GCGAGCUAUUCUUCCUUGUTT against Eif4a1,-2.13 (active)
2,GGAAGAGACUUAUAAUGGUTT against Olfr1214,1.28
3,GGUAUCUGUGCAAGGGCAATT against Defb5,2.07 (active)
4,GGAUUUUCACAUUGCAUCUTT against Dmrtc1a,1.49
5,CCUGGCUUACAGUACAUGCTT against Adarb1,1.21
6,GGAUUUUUACAGAGACAUGTT against Actr6,-0.821
7,CCGAAUUGAAAUCACAAGCTT against Nup43,-1.31
8,GGACUUUGUACAUUGUUUUTT against Actb,2.2 (active)
9,GGAGUGAUGUCUUCACUGATT against Snx31,-1.12
10,GGAGUUAGAAACUCAUUUUTT against Ppargc1b,1.5
11,GGCUUAUACGCUCCAUAUUTT against Gykl1,-0.214
12,GGAAUAUGAGAAAAUGAGCTT against Ctsc,0.239
13,GGAGUUUGCCAGUGAAUUUTT against Ptpn22,-0.603
14,CGCAACAGAUAGUAAAUAUTT against Ufsp2,-1.21
15,GGAGUCAGUACUGUAAAAUTT against Rin2,-1.91
16,GGAAAGUGGACACCUUCCATT against Vezt,1.2
17,GGUUACGUGUUUGUAUCUATT against Higd1a,-0.395
18,GGAGGCAAAAAUGAUGCUATT against Slpi,1.97
19,CCAUCUGUAACGGAUCUGATT against Prorsd1,0.893
20,CCCUUUAAUACAUACAGUUTT against Mesp2,1.14
21,GGUUCUAGGCAGUUUGAUATT against Tlnrd1,1.64
22,GGAAAGAUUCCGAACAAUUTT against Rab8b,2.12 (active)
23,GGAUUCAUAGACUUCAUAGTT against Impdh1,0.608
